Measured values: PubChem BioAssay AID651592 (Sanford-Burnham Center for Chemical Genomics, 2012)
Activity calls are given as the source filed them.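 Rule for the calls: active = NF-kB reporter IC50 at most 10 µM, IL-8 IC50 within fivefold of it with bacterial filtrate but not with TNF-alpha; inactive = the rest.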

The molecules below were run against Interleukin-8 (Homo sapiens) (UniProt P10145) (assay: inhibitors of NFkB activation in CF airway cells, SAR follow-up, KKLEB cells, panel, IL8 HTRF, NFkB-GFP (AID 651592;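 note: immortalized cystic fibrosis airway epithelial KKLEB cells with an NF-kB GFP reporter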)). Conditions: PAF/TNFa-induced NFkB-GFP / IL8 HTRF, mean of runs.
Interleukin-8 (Homo sapiens), sequence (P10145 whole entry, looked up): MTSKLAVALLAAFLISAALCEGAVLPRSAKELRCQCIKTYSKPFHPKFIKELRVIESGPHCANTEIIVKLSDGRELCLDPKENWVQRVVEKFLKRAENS

Row | SMILES | outcome
1 | O=C(Nc1ccc(N2CCN(C(=O)c3ccccc3Cl)CC2)cc1)c1ccccc1 | inactive
2 | O=C(Nc1ccc(N2CCN(C(=O)c3ccc(F)cc3)CC2)cc1)c1cccnc1 | active
3 | O=C(Nc1ccc(N2CCN(C(=O)c3ccccc3F)CC2)cc1)c1ccccc1 | active
4 | O=C(Nc1ccc(N2CCN(C(=O)c3ccccc3)CC2)cc1)c1cc(Br)cc(Br)c1 | active
5 | O=C(Nc1ccc(N2CCN(C(=O)c3ccccc3Cl)CC2)cc1)c1ccccn1 | active
6 | O=C(Nc1ccc(N2CCN(C(=O)c3ccccc3Cl)CC2)cc1)c1cccc(Br)c1 | active
7 | CCOc1ccc(NCc2cc3c(-c4ccc(OC)c(OC)c4)nn(-c4ccccc4)c3[nH]c2=O)cc1 | active
8 | O=C(Nc1ccc(N2CCN(C(=O)c3ccc(F)cc3)CC2)cc1)c1cccc(Br)c1 | active
9 | O=C(Nc1ccc(N2CCN(C(=O)c3ccccc3Cl)CC2)cc1)c1cncc(Br)c1 | active
10 | O=C(Nc1ccc(N2CCN(C(=O)c3ccccc3F)CC2)cc1)c1ccncc1 | active
11 | O=C(Nc1ccc(N2CCN(C(=O)c3ccc(F)cc3)CC2)cc1)c1cc(Br)cc(Br)c1 | active
12 | O=C(Nc1ccc(N2CCN(C(=O)c3ccccc3)CC2)cc1)c1ccccn1 | active
13 | O=C(Nc1ccc(N2CCN(C(=O)c3ccc(F)cc3)CC2)cc1)c1ccccn1 | active
14 | O=C(Nc1ccc(N2CCN(C(=O)c3ccccc3)CC2)cc1)c1cccnc1 | active
15 | Cc1ccc(CNCc2cc3c(C(C)(C)C)nn(-c4ccccc4)c3[nH]c2=O)cc1 | active
16 | O=C(Nc1ccc(N2CCN(C(=O)c3ccccc3)CC2)cc1)c1cccc(Br)c1 | active
17 | O=C(Nc1ccc(N2CCN(C(=O)c3ccccc3Cl)CC2)cc1)c1cc(Br)cc(Br)c1 | active
18 | O=C(Nc1ccc(N2CCN(C(=O)c3ccccc3F)CC2)cc1)c1cccc(Br)c1 | active
